pAkt inh: HTS Assay for Inhibitors of Akt Phophorylation: Primary Screen | Neuro2A IGF-stimulated pAkt S473 HTRF, 20 min; active compounds read low | activity change, % for hits at 50 µM | 360,000 tested, 0.32% active | AID 651550, 2012; in the data active means activity change below about -80%; inconclusive means mostly about -51% to -80%; further: on the % scale 0 is the no-effect control and ±100 the full control effect
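Single-point screen (50 µM final compound) in Neuro2A cells stimulated 20 min with 6 nM IGF at 37 deg C. After lysis, Ser473-phosphorylated Akt read by HTRF (ex 330 nm, em 615/665 nm) as the 665/615 ratio.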
Abeta rescue: qHTS for compounds that reverse cellular toxicity of Amyloid beta (A-beta) peptide in yeast: Primary Screen | AID 1347071, 2019 | Potency, µM (doses to about 46.1 µM), hits mostly activators | 410,000 tested, 0.063% active | yeast expressing A-beta42, growth rescue, OD600, 48 h; response scale: 0% DMSO, 100% iron-clioquinol control; further: potency means the concentration at half of the fitted maximal effect; nearly all actives have a fitted effect of over 55% in size
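Yeast A-beta toxicity model in growth medium with pinned compounds, 48 h at 30 C; growth read as absorbance at 600 nm. Normalized to FeCl3/clioquinol equimolar mix (positive) and DMSO (negative).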
FUS yeast rescue: qHTS for Suppressors of FUS Proteinopathy: Primary screen using FUS-linked yeast assay. 390,000 tested, 0.24% active. Potency, µM (series often up to 76.6 µM), usual class: activators. S. cerevisiae FUS-expressing, growth rescue, OD600, 24 h;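 further: potency means the concentration at half of the fitted maximal effect; plate controls were DMSO vehicle for no effect and reference control for full effect; nearly all actives have a fitted effect of over 55% in size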
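Steps: raffinose overnight preculture; dilution to OD 0.005 in 2% galactose minimal medium; compound addition (concentration series); 24hr at 30C, 99% humidity; absorbance read at 600 nm.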
aSyn yeast inh: qHTS of alpha-syn Inhibitors; 370,000 tested, 0.14% active; Potency, µM (titrated, usually from 46.1 µM), without a hit: top-dose growth rescue (activation), most hits filed as activators; Yeast expressing alpha-synuclein, growth rescue, BacTiter-Glo, 24 h; further: potency means the concentration at half of the fitted maximal effect; % of control where 0% means no effect; nearly all actives have a fitted effect of over 65% in size
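Screening used galactose-induced yeast with toxic alpha-synuclein levels, exposed to compound for 24 hr at 30 deg C. Cell growth, read with BacTiter-Glo luminescence, gave the measured signal.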
TDP43 rescue: qHTS of TDP-43 Inhibitors. TDP-43 expressing yeast growth rescue, BacTiter-Glo, 24 h. Potency, µM (series often up to 46.1 µM), for the others: at the top dose growth rescue (activation), usual class: activators. 410,000 tested, 1.8% active. AID 652104, 2013; further: potency means the concentration at half of the fitted maximal effect; % of control where 0% means no effect; nearly all actives have a fitted effect of over 50% in size
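Readout is BacTiter-Glo luminescence of cell growth, so inhibitors register as activators. TDP-43-expressing yeast at OD600=0.02 in galactose medium, after raffinose pregrowth to mid-log, were incubated with compound for 24 hr at 30 deg C.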
* marks the source's active call; other numbers are inactive results; i = inactive; ? = inconclusive; . = no result shown; [ ] = another dose, or the depositor's remark. Compounds with a hit are over-represented: about 2.3% of the library has one in this group of screens. Unless noted, the call rests on the fitted dose curve; in most records, active means well fitted curve in the direction sought with a large enough effect; inconclusive means small, poorly fitted or top-dose-only effect, or another doubt; inactive means no such curve, though single readings can be large; an effect the other way counts as inactive or inconclusive.

SMILES	pAkt inh	Abeta rescue	FUS yeast rescue	aSyn yeast inh	TDP43 rescue
Cc1[nH]c2ccccc2c1C(=O)CCl	i	i	i	2%	16µM*
Cc1cccc(N2CCN(C(=O)C3CCN(S(=O)(=O)c4cccc5nsnc45)CC3)CC2C)c1 (configuration not stated)	i	i	i	10%	-4%
Cc1nc2c(C(=O)N(C)Cc3ccccc3)c[nH]n2c(=O)c1Cc1ccc(Cl)cc1	.	i	i	.	7%
O=[N+]([O-])c1ccc(NCCOc2ccccc2Cl)nc1	i	i	i	2%	23%
Cc1ccc2sc(NNC(=O)C3COc4ccccc4O3)nc2c1C (configuration not stated)	i	i	i	-4%	7.1µM*
CN(C(=O)CSc1nc2ccccc2n1CC(=O)N(C)C1CCCCC1)c1ccc(F)cc1	.	i	i	.	-17%
CCOC(=O)c1c(C)oc2nc(C)nc(N3CCN(c4cccc(C)c4C)CC3)c12	.	i	i	.	4%
CC1Cc2ccccc2N1C(=S)Nc1ccc(S(N)(=O)=O)cc1 (configuration not stated)	i	i	.	3%	?
Cc1ccccc1N1C(=O)CC(N2CCC(C(N)=O)CC2)C1=O (configuration not stated)	i	i	i	-89%	16µM*
O=C(NNC(=O)c1ccccc1F)c1ccc(-c2ccccc2Cl)o1	i	i	i	0%	22µM*
Cc1ccc(-c2nc3ccc(Cl)cn3c2Cc2ccsc2)cc1	i	i	i	-6%	0%
CCOc1ccc(NC(=O)C(C)n2c(=O)cc(-c3ccccc3)c3c(C)nn(C)c32)cc1 (configuration not stated)	.	i	i	.	8%
Cc1c2cnn(CC(=O)N3CCN(c4ccc(F)cc4)CC3)c(=O)c2c(C)n1Cc1ccc(F)cc1	.	i	i	.	-17%
COC(=O)c1cn(CCOc2ccccc2F)c2ccccc12	i	?	i	9%	11µM*
O=C(COCc1cc(-c2cccs2)on1)NCc1ccccc1Cl	.	i	i	.	13µM*
Cc1nc(-c2ccc(NC(=O)c3ccc(Br)o3)cc2)cs1	i	i	i	-31%	15%
C=CCn1c(C2CC2)n[nH]c1=S	i	i	i	-4%	1%
COc1ccc(C(=O)NCCSCc2cccc(Cl)c2)cc1OC	i	i	i	7%	20µM*
Cc1ccc(Cn2nnc(C(=O)Nc3cccc(C)c3C)c2N)cc1	-109%*	i	i	12%	?
CCn1cc(S(=O)(=O)c2cccc(Cl)c2)c(=O)c2cc(F)c(N3CCN(C)CC3)cc21	.	i	i	.	?
Cc1ccccc1CNCCCSc1nnnn1-c1ccccc1	.	i	i	.	5%[9.22 µM]
Cc1ccc2ccc(C(Nc3ccccc3)c3ccc(C(C)C)cc3)c(O)c2n1 (configuration not stated)	i	?	i	11µM*	?
Cc1nc([N+](=O)[O-])c(Br)n1CC(=O)c1ccc2ccccc2c1	i	i	14µM*	1%	16µM*
CCCNC(=O)c1cc2c3ccccc3n(C)c2s1	i	i	i	0%	14µM*
CN1/C(=C/C(=S)NC(=O)C2(C)CC2(Cl)Cl)C(C)(C)c2ccccc21 (configuration not stated)	i	10µM*	?	-7%	-11%[1.82 µM]
SMILES	pAkt inh	Abeta rescue	FUS yeast rescue	aSyn yeast inh	TDP43 rescue
c1ccc(-c2nnc(N3CCCC3)nc2-c2ccccc2)cc1	i	i	i	-7%	18µM*
CCOC(=O)C1C(=O)C=C(c2ccc(Br)cc2)CC1c1ccco1 (configuration not stated)	i	i	i	4%	25µM*
Cc1ccc(C)c(N2CCN(C(=O)CCc3nnc4n(C)c(=O)c5ccccc5n34)CC2)c1	.	i	i	.	11%
O=C(COC(=O)Cc1ccc(Cl)cc1)NCc1ccc(F)cc1	i	i	i	8%[1.84 µM]	?
Cc1nc(N2CCN(C)CC2)c2nnn(Cc3ccccc3)c2n1	.	.	.	-4%	.
Cc1ccc2onc(CNC(=O)NCc3ccccc3)c2c1	.	i	i	.	11%
O=C(COc1ccccc1Cl)Nc1nc2c(s1)CCCC2	.	i	i	.	11µM*
COc1ccc(CN2C(=O)C(NC(=O)c3ccccc3C)(C(F)(F)F)N=C2c2ccccc2)cc1 (configuration not stated)	.	i	?	.	29%
